Screening results as filed in PubChem.
Many of the other results were omitted from the sample, so hits are more common in it than they were.
miR122 inh: raises miR-122 sensor activity in Huh7 cells; Huh7 psiCHECK-miR122 Renilla luciferase sensor, 48 h; activation, % at 12.5 µM; hit rate 0.14% among 340,000; AID 623901;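 active = mean activation of 30% or more, with every replicate also reaching 30%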;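 also: 0% = median of neutral control wells and 100% = median of positive control wells; higher luciferase signal means stronger suppression of miR-122 activity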
The depositor's hits bear a star.

SMILES | miR122 inh
C[C@@H]1CN([C@H](C)CO)C(=O)c2cc(-c3cccnc3)cnc2O[C@H]1CN(C)C(=O)Nc1ccc(F)cc1 | 6
CC(=O)N(C)C[C@@H]1Oc2cc(C#C[C@@H](C)O)ccc2S(=O)(=O)N([C@H](C)CO)C[C@@H]1C | 4
COc1ccc(Oc2ccc(N/C=C3\CCCC3=O)cc2)cc1 | 36*
C[C@H](O)C#Cc1ccc2c(c1)O[C@@H](CN(C)Cc1ccc(-c3ccccc3)cc1)[C@H](C)CN([C@H](C)CO)S2(=O)=O | 45*
COCC#Cc1ccc2c(c1)O[C@@H](CN(C)Cc1cncnc1)[C@@H](C)CN([C@@H](C)CO)S2(=O)=O | -4
COCC(=O)N(C)C[C@H]1Oc2cc(-c3cncnc3)ccc2S(=O)(=O)N([C@@H](C)CO)C[C@@H]1C | -3
c1ccc(-c2nnc3n2CCCC3)cc1 | 33*
CN1C(=O)c2cc(NC(=O)c3cccc(F)c3)ccc2OC[C@@H]2O[C@@H](CC(=O)NC3CCC3)CC[C@H]21 | 70*
COc1cccc(C(=O)Nc2ccc(C(=O)O)cc2)c1 | -113
C[C@H]1CN([C@@H](C)CO)C(=O)c2cc(C#CC3(O)CCCC3)cnc2O[C@H]1CN(C)Cc1cncnc1 | -4
Cc1noc(C)c1NC(=O)N(C)C[C@@H]1Oc2cc(C#CCC(C)C)ccc2S(=O)(=O)N([C@H](C)CO)C[C@H]1C | 1
C[C@@H]1CN([C@@H](C)CO)C(=O)c2cc(C#CC(C)(C)O)cnc2O[C@H]1CN(C)C(=O)C1CC1 | 2
Cc1cccc(C)c1NC(=O)CSCC(=O)c1ccc(O)c(O)c1 | 35*
NC(=O)Cn1cc(/C=N\NS(=O)(=O)c2ccc(F)cc2)c2ccccc21 | -135
C[C@@H]1CN([C@H](C)CO)S(=O)(=O)c2ccc(C#Cc3ccc(F)cc3)cc2O[C@H]1CN(C)S(C)(=O)=O | 3
CCC(=O)N1[C@H](CN(C(C)C)S(C)(=O)=O)[C@@H](c2ccccc2)[C@@H]1CO | 92*
CN1C(=O)c2cc(NC(=O)c3cccc(F)c3)ccc2OC[C@H]2O[C@H](CC(=O)N3CCc4ccccc4C3)CC[C@H]21 | 37*
COCC#Cc1cnc2c(c1)C(=O)N([C@@H](C)CO)C[C@@H](C)[C@@H](CN(C)Cc1ccccc1)O2 | 0
C[C@@H]1CN([C@@H](C)CO)S(=O)(=O)c2ccc(C#Cc3ccncc3)cc2O[C@@H]1CN(C)C(=O)C1CCOCC1 | 33*
CC(C)NC(=O)N(C)C[C@@H]1Oc2ncc(C3=CCCCC3)cc2C(=O)N([C@@H](C)CO)C[C@H]1C | -3
S=C(NCCc1ccccc1)Nc1ccc(Cl)cc1Cl | -95
C[C@H]1CN([C@@H](C)CO)C(=O)c2cc(-c3ccc(C(=O)N(C)C)cc3)cnc2O[C@H]1CN(C)C(=O)c1cccnc1 | 6
Cc1cc(C)cc(N=c2c([N+](=O)[O-])nn(-c3ccc4c(c3)OCCO4)n2O)c1 | 42*
COc1cc(/C=C2/CCC/C(=C\c3cc(O)c(OC)c(Cl)c3)C2=O)cc(Cl)c1O | -113
C[C@@H]1CN([C@H](C)CO)C(=O)c2cc(/C=C/c3ccccc3)cnc2O[C@H]1CN(C)Cc1ccccc1F | -31
SMILES | miR122 inh
C[C@H]1CN([C@@H](C)CO)S(=O)(=O)c2ccc(-c3cncnc3)cc2O[C@@H]1CN(C)C(=O)Cc1cccnc1 | 1
C[C@H](CO)N1C[C@H](C)[C@H](CN(C)Cc2cccnc2)Oc2cc(-c3ccccc3)ccc2S1(=O)=O | -1
C[C@H]1CN([C@@H](C)CO)S(=O)(=O)c2ccc(C#CCC3CCCC3)cc2O[C@@H]1CN(C)C(=O)CC1CC1 | -38
Cc1cc(C)nc(NS(=O)(=O)c2ccc(NC(=S)NC(=O)C3CCCC3)cc2)n1 | 62*
C[C@@H]1CN([C@H](C)CO)S(=O)(=O)c2ccc(C3=CCCCC3)cc2O[C@H]1CN(C)S(C)(=O)=O | 6
CCCNC(=O)N(C)C[C@H]1Oc2cc(C#Cc3ccccn3)ccc2S(=O)(=O)N([C@H](C)CO)C[C@@H]1C | -10
COCC(=O)N(C)C[C@@H]1Oc2cc(-c3cncnc3)ccc2S(=O)(=O)N([C@H](C)CO)C[C@H]1C | -3
C[C@@H]1CN([C@H](C)CO)S(=O)(=O)c2ccc(-c3ccc(C#N)cc3)cc2O[C@@H]1CN(C)C(=O)C1CC1 | 6
C/C=C/c1ccc2c(c1)O[C@@H](CN(C)C(=O)Cc1ccccn1)[C@H](C)CN([C@@H](C)CO)S2(=O)=O | -2
C[C@@H]1CN([C@H](C)CO)C(=O)c2cc(C#Cc3ccc(F)cc3)cnc2O[C@@H]1CN(C)C(=O)c1ccccc1F | 9
C[C@H]1CN([C@@H](C)CO)C(=O)c2cc(C#CC3(O)CCCC3)cnc2O[C@H]1CN(C)S(=O)(=O)c1ccccc1 | -4
CO[C@H]1CN(C)C(=O)c2cc(NC(=O)Nc3ccccc3)ccc2OC[C@H](C)NC[C@H]1C | -4
CCC(=O)N(C)C[C@@H]1Oc2ncc(C#C[C@H](C)O)cc2C(=O)N([C@H](C)CO)C[C@H]1C | -3
C[C@H](CO)N1C[C@H](C)[C@H](CN(C)Cc2ccc(C(=O)Nc3ccccc3N)cc2)Oc2ccc(NC(=O)Nc3ccc(F)cc3)cc2CC1=O | -267
CCOc1ccc(CCNC(=O)C2CCN(S(=O)(=O)N3CCC(C)CC3)CC2)cc1OCC | 33*
CCC(=O)N(C)C[C@H]1Oc2cc(C#C[C@H](C)O)ccc2S(=O)(=O)N([C@@H](C)CO)C[C@@H]1C | 0
CO[C@H]1CN(C)C(=O)c2cc(NS(=O)(=O)c3ccccc3)ccc2OC[C@@H](C)N(C)C[C@H]1C | -1
CCCC(=O)Nc1ccc2c(c1)C(=O)N(C)C[C@@H](OC)[C@H](C)CN(CCC)[C@H](C)CO2 | -1
Cc1onc(C(=O)N2CCN(C(c3ccccc3)c3ccccc3)CC2)c1[N+](=O)[O-] | 31*
CCCNC(=O)N1[C@@H]2CN(C(=O)c3ccccc3)c3ccccc3[C@@H]2[C@@H]1CO | 36*
COCC(=O)Nc1ccc2c(c1)OC[C@@H](C)N(C(C)=O)C[C@@H](C)[C@@H](OC)CN(C)C2=O | -2
C/C=C/c1cnc2c(c1)C(=O)N([C@@H](C)CO)C[C@@H](C)[C@@H](CN(C)C(=O)Cc1cccnc1)O2 | -5
C[C@H](CO)N1C[C@H](C)[C@@H](CN(C)Cc2ccccc2)Oc2ncc(-c3cncnc3)cc2C1=O | -4
Cc1ccc(Nc2nc(C(=O)NCc3ccco3)cs2)cc1 | -162
CCCN(C)C[C@@H]1Oc2ncc(-c3ccccc3OC)cc2C(=O)N([C@H](C)CO)C[C@@H]1C | -18
SMILES | miR122 inh
COc1ccccc1NC(=O)N(C)C[C@@H]1Oc2ncc(C#CCC(C)C)cc2C(=O)N([C@H](C)CO)C[C@H]1C | -4
C[C@H]1CN([C@@H](C)CO)S(=O)(=O)c2ccc(-c3ccccc3)cc2O[C@@H]1CN(C)C(=O)CC1CC1 | -33
COCC#Cc1cnc2c(c1)C(=O)N([C@H](C)CO)C[C@H](C)[C@@H](CN(C)S(=O)(=O)c1cccc(OC)c1)O2 | -6
CCCCCCNS(=O)(=O)c1ccc(Cl)s1 | -209
C[C@@H]1CN([C@H](C)CO)C(=O)c2cc(C#CC3(O)CCCC3)cnc2O[C@H]1CN(C)C(=O)CN(C)C | 0
C[C@@H]1CN([C@@H](C)CO)C(=O)c2cc(C#CC3(O)CCCC3)cnc2O[C@H]1CN(C)Cc1ccncc1 | -5
